Assay outcomes: PubChem BioAssay, National Center for Advancing Translational Sciences (NCATS)
Compounds with a hit are over-represented: about 9.3% of the library has one in this group of screens.
FLuc counter – counter-screen for miR-21 project: firefly luciferase inhibitors or activators; P08659; purified FLuc, Km substrates, luminescence inhibition; Potency, µM (top dose mostly 57.5 µM), usual class: inhibitors; hit rate 6.9% among 360,000; also: nearly all actives have a fitted effect of over 55% in size
Target sequence (P08659 whole entry, looked up): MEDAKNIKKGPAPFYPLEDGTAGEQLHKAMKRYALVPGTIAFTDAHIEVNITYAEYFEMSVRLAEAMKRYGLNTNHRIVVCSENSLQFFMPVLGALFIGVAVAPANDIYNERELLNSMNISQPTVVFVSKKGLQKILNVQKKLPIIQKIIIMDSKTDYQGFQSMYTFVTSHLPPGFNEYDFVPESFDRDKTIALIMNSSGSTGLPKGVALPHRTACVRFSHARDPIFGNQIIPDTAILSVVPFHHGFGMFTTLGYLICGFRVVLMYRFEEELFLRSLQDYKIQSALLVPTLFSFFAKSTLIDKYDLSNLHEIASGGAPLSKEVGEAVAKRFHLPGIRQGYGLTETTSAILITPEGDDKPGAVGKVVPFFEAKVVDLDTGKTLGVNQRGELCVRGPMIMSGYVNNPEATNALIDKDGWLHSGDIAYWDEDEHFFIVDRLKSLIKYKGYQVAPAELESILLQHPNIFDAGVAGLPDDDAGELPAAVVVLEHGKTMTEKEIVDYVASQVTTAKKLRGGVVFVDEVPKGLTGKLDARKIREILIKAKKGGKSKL
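Purified P. pyralis luciferase (10nM final) with 10uM D-luciferin and 10uM ATP (Km levels) in 50mM Tris acetate pH 7.5, 10mM Mg acetate, 0.01% Tween-20, 0.05% BSA; qHTS 6-point titration, ~60 µM downward; luminescence read.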
Rab9 promoter act – Rab9 promoter activation | Huh7 Rab9 promoter-luciferase reporter, luminescence, 24 h | Potency, µM (titrated, usually from 9.22 µM), most hits filed as activators | hit rate 2.8% among 320,000 | AID 485297; also: nearly all actives have a fitted effect of over 60% in size
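Promoter activation is measured as luciferase luminescence in Huh7 cells stably transfected with a Rab9 promoter–luciferase construct, following 24 h compound exposure at 37 °C and 10 min reagent incubation at ambient temperature.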
ELG1 DNA repair – ELG1-dependent DNA repair inhibition; Potency, µM (highest dose often 46.1 µM), most hits filed as inhibitors; AID 504467; HEK293T ELG1-luciferase reporter, luminescence, 16 h; DNA damage induced by 5-fluorouridine; hit rate 2.3% among 330,000; also: nearly all actives have a fitted effect of over 55% in size
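Step one: seed 2,000 cells per well. Step two: pin-transfer compound or DMSO alongside 5-fluorouridine. Step three: incubate 16 hr, 37 °C, 5% CO2. Step four: add ONE-Glo, wait 30 min, read luminescence.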
SMN2 splice enh – SMN2 splice variant enhancement | Potency, µM (highest dose often 46.1 µM), usual class: activators | hit rate 2.8% among 210,000 | AID 1458 | HEK293 SMN2-luciferase splicing reporter, luminescence, 30-36 h; also: nearly all actives have a fitted effect of over 55% in size
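HEK293 cells carry an SMN2 […]–luciferase reporter in which exon 7 inclusion puts luciferase in frame. Cells were plated 10-12 h before compound addition, then incubated 30-36 h at 37C. ONE-Glo luminescence was read; sodium butyrate at 4.5 mM final served as control.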
NPC1 prom act – activators of NPC1 promoter | Huh7 NPC1 promoter luciferase reporter, 24 h | Potency, µM (doses to about 9.22 µM), most hits filed as activators | hit rate 2.4% among 320,000 | AID 485313; also: nearly all actives have a fitted effect of over 60% in size
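Stably transfected Huh7 (NPC1 promoter→luciferase), 1500 cells/well in Opti-MEM + 10% FBS, 2 h settle, then compound 24 h at 37 °C. Luminescence after 10 min with Amplite reagent.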
ELG1 genotoxic – induces genotoxicity in HEK293T cells with luciferase-tagged ELG1; hit rate 1.3% among 330,000; Potency, µM (titrated, usually from 46 µM), actives largely listed as activators; HEK293T ELG1-luciferase reporter, luminescence, 16 h; AID 504466; also: nearly all actives have a fitted effect of over 60% in size
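16 hr compound incubation (37 °C, 5% CO2) of HEK293T cells carrying luciferase-tagged ELG1; luciferase then measured by ONE-Glo luminescence after 30 min at RT.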
Hits are given with their value; i = inactive; ? = inconclusive; nt = no result shown. Calls follow the shape of the dose curve; as a rule, active = well fitted curve in the direction sought with a large enough effect; inconclusive = small, poorly fitted or top-dose-only effect, or another doubt; inactive = no such curve, though single readings can be large; an effect the other way counts as inactive or inconclusive.

SMILES	FLuc counter	Rab9 promoter act	ELG1 DNA repair	SMN2 splice enh	NPC1 prom act	ELG1 genotoxic
Cc1ccc(C)c(N2CCN(C(=O)Cc3c(C(=O)O)[nH]c4ccc(Cl)cc34)CC2)c1	i	i	i	nt	i	i
COc1ccc(NC(=O)COc2ccc(/C=N/O)cc2OC)cc1	21µM	?	?	nt	?	?
Nc1c(C(=O)N2CCCC2)sc2nc3c(cc12)CCCCCC3	?	4µM	?	14µM	3.2µM	i
COc1ccc(CC(=O)Nc2cccc(-c3nnc(-c4ccc(C)cc4)o3)c2)cc1OC	3.01µM	i	11.6µM	i	i	i
O=C(O)c1cccc(NC(=O)c2ccc(N3C(=O)c4ccc(C(=O)Nc5cccc(C(=O)O)c5)cc4C3=O)cc2)c1	27µM	?	i	nt	i	i
CCCC(=O)Nc1c(-c2ccccc2)c(=O)c(C)nn1-c1ccc(C)cc1	i	i	i	nt	i	i
Cc1ccc(-c2nc(CSCC(=O)NCCN3CCN(Cc4ccccc4)CC3)c(C)o2)cc1	?	i	16µM	i	i	i
CCCNC(=O)c1ccc(N2CCC3(CC2)CC(c2ccccc2)=NO3)c(N)c1	i	i	i	nt	i	i
CN1CCN(Cc2nc(N)nc(Nc3ccc4c(c3)OCCO4)n2)CC1	?	3.98µM	?	i	3.55µM	?
Nc1nc2ccccc2n1/N=C/c1ccc(Br)cc1	?	?	?	35µM	?	16µM
COc1ccc2c(c1)c(C(C)=O)c(C)n2CCc1ccc(OC)c(OC)c1	i	i	i	nt	i	i
CC(/C=N/NC(=O)Cc1cccs1)=C\c1ccccc1	2.7µM	3.5µM	?	nt	?	?
COc1ccccc1/C=N/OC(=O)c1ccc(F)cc1	3.4µM	i	i	nt	i	i
CC1=NN(c2ccccc2)C(=O)/C1=C\C=C1/N(C)c2ccccc2C1(C)C	?	i	?	i	i	i
COc1cccc(NC(=O)c2ccc(OC(F)(F)F)cc2)c1	2.4µM	1.8µM	?	nt	4µM	?
Cc1cc(C)c(C)c(S(=O)(=O)N2CCN(C(=O)CCc3nc4ccccc4c(=O)[nH]3)CC2)c1C	i	i	?	nt	i	i
COc1ccc(CCn2c(=O)c3cccnc3n(CC(=O)Nc3cccc(C)c3)c2=O)cc1OC	i	nt	nt	i	nt	nt
COc1ccc(C(=O)Cn2nnc(-c3cccs3)n2)cc1	9.53µM	2.82µM	?	i	?	i
N#Cc1ccc(NC(=O)Nc2ccc(Cl)cc2)cc1	?	i	?	i	i	i
COc1ccc(-c2cn3nc(SCC(=O)NC4CCCCC4)ccc3n2)cc1	0.34µM	0.71µM	?	nt	0.56µM	?
CCn1c(SCC(=O)N/N=C/C=C/c2ccco2)nnc1-c1ccccc1	?	i	i	i	i	i
O=C(Cc1ccccc1[N+](=O)[O-])NCc1ccc2c(c1)OCO2	?	1.8µM	?	i	?	?
O=C(Nc1ccc2c(c1)CCC2)c1cccs1	6.75µM	1.58µM	?	nt	2µM	?
COc1ccccc1NC(=O)Cn1c2ccc(F)cc2c2nc3n(c(=O)c21)CCS3	i	i	i	nt	i	i
Cc1ccc(S(=O)(=O)/N=C(/Nc2ccc([N+](=O)[O-])cc2[N+](=O)[O-])c2ccccc2)cc1	nt	nt	23µM	nt	nt	i
SMILES	FLuc counter	Rab9 promoter act	ELG1 DNA repair	SMN2 splice enh	NPC1 prom act	ELG1 genotoxic
O=C(CCCN1C(=O)/C(=C/c2cccc(Br)c2)SC1=S)Nc1cccnc1	i	i	9.2µM	i	i	i
Cc1ccc(-n2c(C)cc(/C=N/Nc3ccc([N+](=O)[O-])cn3)c2C)cc1	i	i	?	i	i	i
CC(Cc1ccco1)NC(=O)c1cccc(S(=O)(=O)N(C)C)c1 (configuration not stated)	?	?	?	nt	?	15µM
COC(=O)c1ccccc1N=Nc1c(N)[nH][nH]c1=O	11µM	i	i	nt	i	i
CCOC(=O)c1c(C)[nH]c(C(=O)COC(=O)c2cn(CC)c3nc(C)ccc3c2=O)c1C	i	i	i	i	i	i
CCn1c(/C=C\c2ccccc2C)nc2ccccc2c1=O	?	i	i	nt	i	i
O=C(COC(=O)COc1ccccc1F)Nc1ccc(Cl)cn1	i	i	i	nt	i	i
CSc1nc2ccc(NC(=O)c3ccco3)cc2s1	9.5µM	2.5µM	?	nt	2.8µM	8.2µM
COc1ccc2c(n1)Sc1nc3ccccc3nc1N2	2.1µM	2.2µM	?	nt	?	8.2µM
CC(C)(C)C1CCc2c(sc(NC(=O)C3CCCO3)c2C(N)=O)C1 (configuration not stated)	21µM	i	i	i	i	i
COc1ccc(C2CC2/C(=N/O)c2ccccn2)cc1 (configuration not stated)	?	?	i	i	i	i
